Records with an inconclusive call do not appear. Activity calls are given as the source filed them.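 Rule for the calls, unless noted: active = normalized viability below 100% at a tested concentration; inactive = the rest.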
Tests used:
[1] = ovarian cancer cell viability with rucaparib, profiling panel, oncology-focused library, rucaparib conditional (AID 1508598); details: patient-derived ovarian cancer cells, CellTiter-Glo viability, 144 h, stronger effect = lower value
[2] = growth inhibition of DIPG glioma cells, dose response, cell-based, SU-DIPG-XVII, MIPE5.0, CellTiter-Glo, qHTS (AID 1347060; cut-off not given, nearly all actives have AC50 up to about 26 µM;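 for AC50: cells exposed to compound for 48 hours before viability readout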); details: SU-DIPG-XVII viability, CellTiter-Glo ATP luminescence
[3] = growth inhibition of DIPG glioma cells, dose response, cell-based, SU-DIPG-XIII, MIPE4.0, CellTiter-Glo, qHTS (AID 1347061; cut-off not given, nearly all actives have AC50 up to about 37 µM;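 note: cells exposed to compound for 48 hours before readout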); details: SU-DIPG-XIII viability, CellTiter-Glo ATP luminescence
[4] = growth inhibition of DIPG glioma cells, dose response, cell-based, JHH-DIPG-1, MIPE4.0, CellTiter-Glo, qHTS (AID 1347062; cut-off not given, nearly all actives have AC50 up to about 27 µM;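 for AC50: cells exposed to compound for two days before readout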); details: JHH-DIPG-1 viability, CellTiter-Glo ATP luminescence
[5] = growth inhibition of DIPG glioma cells, dose response, cell-based, SU-DIPG-IV, MIPE4.0, CellTiter-Glo, qHTS (AID 1347063; cut-off not given, nearly all actives have AC50 up to about 30 µM;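 note: compound exposure lasted 48 hours before the viability readout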); details: SU-DIPG-IV viability, CellTiter-Glo ATP luminescence
[6] = growth inhibition of DIPG glioma cells, dose response, cell-based, SU-DIPG-XIII, MIPE5.0, CellTiter-Glo, qHTS (AID 1347064; cut-off not given, nearly all actives have AC50 up to about 23 µM;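 for AC50: cells exposed to compound for 48 hours before the viability read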); details: SU-DIPG-XIII viability, CellTiter-Glo ATP luminescence
[7] = JHH-DIPG-1 glioma cell viability, MIPE5.0 library, CellTiter-Glo luminescence, qHTS (AID 1347067; cut-off not given, nearly all actives have AC50 up to about 26 µM;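 note: cells exposed to compound for 48 hours before readout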); details: JHH-DIPG-1 glioma viability, CellTiter-Glo ATP luminescence
[8] = SU-DIPG-XXV glioma cell viability, MIPE5.0 library, qHTS (AID 1347068; cut-off not given, nearly all actives have IC50 up to about 30 µM;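 for IC50: cells exposed to compound for 48 hours before viability readout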)
[9] = viability loss in pontine glioma line – cell-based, SU-DIPG-XXV, MIPE5.0, CellTiter-Glo, qHTS, dose response (AID 1347065; cut-off not given, nearly all actives have AC50 up to about 26 µM;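 note: cells exposed to compound for 48 hours before ATP readout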); details: CellTiter-Glo ATP luminescence
[10] = modifiers of HSF1 nuclear foci, imaging, Selleck Cancer Library (AID 1347162; in the data active = plate-normalised HSF1 focus index below about 0.46); details: human cells, at 10 µM; SSMD: measured here: HSF1 foci SSMD mean; cell count: measured here: cell number; plate-normalised HSF1 focus index: stronger effect = lower value
[11] = SU-DIPG-VI glioma cell viability, MIPE4.0 library, CellTiter-Glo luminescence, qHTS (AID 1347066; cut-off not given, nearly all actives have AC50 up to about 30 µM;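 note: cells exposed to compound for 48 hours before readout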); details: CellTiter-Glo ATP luminescence
[12] = sensitizers of A549 cells to miR-34 induction, primary screen, imaging, A549 dox-inducible miR-34, nuclei and caspase counts (AID 1347080;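 active = compounds whose cell count with miR-34 switched on is under 0.7 times the count with it off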); details: A549 miR-34 inducible, Hoechst nuclei count, 48 h
[13] = survival rescue of mitochondrial mutant cells in low glucose, primary screen, MELAS cybrids, Rieske KO mouse fibroblasts, CellTiter-Glo (AID 1508586;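 active = mean z-score across replicates of 1.96 or higher in either the MELAS or the Rieske mutant cell line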;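 note: z relative to plate mean and SD of compound and empty wells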)
[14] = at 0.0195 µM, OCI-P5x cells, with rucaparib 20 µM, 100% = cells with rucaparib alone
[15] = at 0.0195 µM, OCI-P5x cells, without rucaparib
[16] = at 0.0781 µM, OCI-C5x cells, with rucaparib 10 µM, 100% = cells with rucaparib alone
[17] = at 0.0781 µM, OCI-C5x cells, without rucaparib
[18] = at 0.0781 µM, OCI-P5x cells, with rucaparib 20 µM, 100% = cells with rucaparib alone
[19] = at 0.0781 µM, OCI-P5x cells, without rucaparib
[20] = at 0.313 µM, OCI-C5x cells, with rucaparib 10 µM, 100% = cells with rucaparib alone
[21] = at 0.313 µM, OCI-C5x cells, without rucaparib
[22] = at 0.313 µM, OCI-P5x cells, with rucaparib 20 µM, 100% = cells with rucaparib alone
[23] = at 0.313 µM, OCI-P5x cells, without rucaparib
[24] = at 1.25 µM, OCI-C5x cells, with rucaparib 10 µM, 100% = cells with rucaparib alone
[25] = at 1.25 µM, OCI-C5x cells, without rucaparib
[26] = at 1.25 µM, OCI-P5x cells, with rucaparib 20 µM, 100% = cells with rucaparib alone
[27] = at 1.25 µM, OCI-P5x cells, without rucaparib
[28] = at 5 µM, OCI-C5x cells, with rucaparib 10 µM, 100% = cells with rucaparib alone
[29] = at 5 µM, OCI-C5x cells, without rucaparib
[30] = at 5 µM, OCI-P5x cells, with rucaparib 20 µM, 100% = cells with rucaparib alone
[31] = at 5 µM, OCI-P5x cells, without rucaparib
[32] = stronger effect = lower value, cell number ratio, induced over uninduced
[33] = measured here: relative caspase fold change +Dox/-Dox
[34] = measured here: total cells with miR-34 induction, stronger effect = lower value
[35] = measured here: total cells without miR-34 induction
[36] = MELAS cybrid survival, CellTiter-Glo 48 h, stronger effect = higher value
[37] = Rieske KO mouse fibroblast survival, CellTiter-Glo 72 h

COc1c(C)cnc(Cn2cnc3c(Cl)nc(N)nc32)c1C
active: viability [1, 18] 33.6% | viability [1, 19] 68.7% | viability [1, 20] 98.4% | viability [1, 22] 20.3% | viability [1, 23] 9.78% | viability [1, 24] 12.2% | viability [1, 25] 15.4% | viability [1, 26] 9% | viability [1, 27] 7.18% | viability [1, 28] 11.2% | viability [1, 29] 10.3% | viability [1, 30] 9.01% | viability [1, 31] 6.09%
inactive: viability [1, 14] 128% | viability [1, 15] 121% | viability [1, 16] 133% | viability [1, 17] 137% | viability [1, 21] 127%

Nc1cccc2c1CN([C@H]1CCC(=O)NC1=O)C2=O
inactive: outcome [2] | outcome [3] | outcome [4] | outcome [5] | outcome [6] | outcome [7] | outcome [8]

O=C(/C=C/c1cccnc1)NCCCCC1CCN(C(=O)c2ccccc2)CC1
inactive: plate-normalised HSF1 focus index [10] 1.05
active: AC50 [2] 11.8 nM | AC50 [3] 16.6 nM | AC50 [4] 4.18 nM | AC50 [5] 20.9 nM | AC50 [6] 1.86 nM | AC50 [9] 4.68 nM | AC50 [7] 4.17 nM
1.27: SSMD [10]
7280: cell count [10]

Cc1ccc(C(=O)Nc2cccc(C(F)(F)F)c2)cc1Nc1nc(-c2cccnc2)nc2c1cnn2C
1.01: fold change [12, 33]
3950: cell count [12, 35]
active: AC50 [2] 16600 nM | AC50 [4] 18700 nM | AC50 [5] 16600 nM | AC50 [6] 18600 nM | AC50 [11] 23500 nM | AC50 [7] 20900 nM
2.14: z-score [13, 37]
-0.539: z-score [13, 36]
inactive: outcome [3] | outcome [8] | fold change [12, 32] 1.02
4020: cell count [12, 34]

CNC(=O)c1ccccc1Nc1nc(Nc2ccc(N3CCOCC3)cc2OC)ncc1Cl
active: AC50 [2] 590 nM | AC50 [3] 5900 nM | AC50 [4] 1480 nM | AC50 [5] 2960 nM | AC50 [6] 235 nM | AC50 [9] 186 nM | AC50 [7] 661 nM | IC50 [8] 1050 nM
-1.89: z-score [13, 37]
1560: cell count [12, 34]
0.999: fold change [12, 33]
1730: cell count [12, 35]
inactive: fold change [12, 32] 0.899 | z-score [13, 36] 0.492

CS(=O)(=O)c1ccc(-c2cnc(N)c(C(=O)Nc3ccccc3)n2)cc1
0.481: fold change [12, 33]
inactive: outcome [2] | outcome [3] | outcome [4] | outcome [5] | outcome [6] | outcome [11] | outcome [7] | outcome [8] | fold change [12, 32] 1.01 | z-score [13, 36] -0.286
4300: cell count [12, 34]
0.758: z-score [13, 37]
4270: cell count [12, 35]

c1ccc(-c2nn3c(c2-c2ccnc4cc(OCCN5CCOCC5)ccc24)CCC3)nc1
6520: cell count [10]
inactive: outcome [2] | outcome [3] | outcome [4] | outcome [5] | outcome [6] | outcome [11] | outcome [7] | plate-normalised HSF1 focus index [10] 1.13
2.44: SSMD [10]

CC(C)c1cc(-c2n[nH]c(=O)n2-c2ccc3c(ccn3C)c2)c(O)cc1O
1400: cell count [12, 35]
active: AC50 [2] 37.2 nM | AC50 [3] 132 nM | AC50 [4] 66.2 nM | AC50 [5] 59 nM | AC50 [6] 41.7 nM | AC50 [9] 37.2 nM | IC50 [8] 83.3 nM | z-score [13, 36] 3.03 | viability ([1]; at 0.00122 µM, OCI-C5x cells, without rucaparib) 98.2% | viability ([1]; at 0.00488 µM, OCI-C5x cells, with rucaparib 10 µM, 100% = cells with rucaparib alone) 96.9% | viability [1, 14] 85.2% | viability [1, 16] 44.1% | viability [1, 17] 14.7% | viability [1, 18] 18.8% | viability [1, 19] 10.9% | viability [1, 20] 11.6% | viability [1, 21] 6.96% | viability [1, 22] 6.88% | viability [1, 23] 5.54% | viability [1, 24] 10% | viability [1, 25] 6.57% | viability [1, 26] 5.29% | viability [1, 27] 4.83% | viability [1, 28] 8.35% | viability [1, 29] 6.47% | viability [1, 30] 6.04% | viability [1, 31] 5.33%
0.773: fold change [12, 33]
0.0782: z-score [13, 37]
1450: cell count [12, 34]
inactive: fold change [12, 32] 1.03 | viability ([1]; at 0.000305 µM, OCI-C5x cells, with rucaparib 10 µM, 100% = cells with rucaparib alone) 102% | viability ([1]; at 0.000305 µM, OCI-C5x cells, without rucaparib) 108% | viability ([1]; at 0.000305 µM, OCI-P5x cells, with rucaparib 20 µM, 100% = cells with rucaparib alone) 116% | viability ([1]; at 0.000305 µM, OCI-P5x cells, without rucaparib) 121% | viability ([1]; at 0.00122 µM, OCI-C5x cells, with rucaparib 10 µM, 100% = cells with rucaparib alone) 100% | viability ([1]; at 0.00122 µM, OCI-P5x cells, with rucaparib 20 µM, 100% = cells with rucaparib alone) 124% | viability ([1]; at 0.00122 µM, OCI-P5x cells, without rucaparib) 119% | viability ([1]; at 0.00488 µM, OCI-C5x cells, without rucaparib) 110% | viability ([1]; at 0.00488 µM, OCI-P5x cells, with rucaparib 20 µM, 100% = cells with rucaparib alone) 126% | viability ([1]; at 0.00488 µM, OCI-P5x cells, without rucaparib) 124% | viability ([1]; at 0.0195 µM, OCI-C5x cells, with rucaparib 10 µM, 100% = cells with rucaparib alone) 117% | viability ([1]; at 0.0195 µM, OCI-C5x cells, without rucaparib) 117% | viability [1, 15] 104%

Reference: PubChem BioAssay
